Rac1 act GTP bind: modulators of GTP binding to human Rac1 activated mutant. P63000. GST-Rac1 activated beads, fluorescent GTP binding, flow cytometry; actives lie on both sides; 100% means binding = to untreated wells. percent activity (GTP binding), % at 10 µM. 190,000 compounds, 0.11% hits. AID 764;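 active = GTP binding at least 20 percentage points away from the 100% baseline, in either direction, so actives lie on both sides; inconclusive = Compound likely fluorescent itself, or too few beads counted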
Cdc42 wt GTP: changes GTP binding to wildtype human Cdc42 | P60953 | GST-Cdc42 beads, Bodipy-GTP binding, flow cytometry; actives lie on both sides | percent activity (GTP binding), % at 10 µM | 190,000 compounds, 0.2% hits | AID 761;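 active = percent activity GTP binding at least 20 points away from the 100% baseline, either down as inhibitor or up as activator; inconclusive = compound flagged as likely green fluorescent from well-wide comparison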;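 note: median bead fluorescence of bound Bodipy-FL-GTP at 100 nM; below 100% means less GTP binding so inhibitor and above means activator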
Target sequence (P60953 whole entry, looked up): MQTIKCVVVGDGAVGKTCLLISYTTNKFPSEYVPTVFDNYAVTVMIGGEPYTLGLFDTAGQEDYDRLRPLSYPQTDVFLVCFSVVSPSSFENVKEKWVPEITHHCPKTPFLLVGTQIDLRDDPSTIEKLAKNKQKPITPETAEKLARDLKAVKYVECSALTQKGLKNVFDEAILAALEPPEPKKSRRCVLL
Rab2A wt mod: changes GTP binding to wildtype dog Rab2A, up or down. GST-Rab2 wt beads, Bodipy-GTP binding, flow cytometry. P61105. GTP binding activity, % at 10 µM. 190,000 compounds, 0.19% hits;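 active = GTP binding activity at least 20 points away from 100%, either lowered or raised; inconclusive = signal likely due to the compound's own green fluorescence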
Rac1 wt modul: modulators of human Rac1 wildtype GTP binding. GTP binding activity (% of control), % at 10 µM. P63000. AID 757. GST-Rac1 beads, fluorescent GTP binding, flow cytometry; actives lie on both sides; 0 = cold GTP competed, 100 = untreated. 190,000 compounds, 0.27% hits;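 active = GTP binding activity at least 20 points away from the 100% control level, either lower or higher; inconclusive = compound flagged as likely green fluorescent, judged across all proteins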
Rab7 wt modul: alters GTP binding to wildtype dog Rab7 | AID 758 | 190,000 compounds, 0.055% hits | GTP binding activity (percent of control), % at 10 µM | GST-Rab7 beads, fluorescent GTP binding, flow cytometry; actives lie on both sides; untreated = 100%, excess cold GTP = 0%;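 active = fluorescent GTP binding to Rab7 beads changed by at least 20 points from the 100% baseline, either direction, mostly lower; inconclusive = compound itself probably fluorescent, or too few beads counted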;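 note: median green fluorescence of bound Bodipy-FL-GTP per Rab7 bead population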
HRas wt GTP: changes GTP binding to wildtype human HRas; P01112; GST-Ras wt beads, Bodipy-FL-GTP binding, flow cytometry; actives lie on both sides; GTP binding activity, % at 10 µM; 190,000 compounds, 0.14% hits; AID 759;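 active = GTP binding activity at least 20% away from the 100% baseline, either lowered as inhibitor or raised as activator; inconclusive = flagged as likely green fluorescent, judged across all proteins in the well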
Target sequence (P01112 whole entry, looked up): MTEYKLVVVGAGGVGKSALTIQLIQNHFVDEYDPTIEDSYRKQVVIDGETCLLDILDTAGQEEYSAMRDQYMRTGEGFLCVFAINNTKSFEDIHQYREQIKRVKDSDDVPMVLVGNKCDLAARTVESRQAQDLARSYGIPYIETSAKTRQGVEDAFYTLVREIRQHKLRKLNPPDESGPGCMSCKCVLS
Each line names hits and unclear results; the compound was inactive in the other large screens; [ ] = remark or other dose. Compounds with a hit are over-represented: about 0.4% of the library has one in this group of screens.

Cc1cc(C)n2nc(SCC(=O)Nc3ccccc3)nc2n1	none
Oc1ccc(N=Cc2cc(Br)c(N3CCOCC3)o2)cc1	none
COc1ccc(NC(=O)C(c2ccccc2)c2ccccc2)cn1	none
O=C(N/N=C1\CCCc2ccccc21)C(O)c1ccccc1 (centres undefined)	none
CS(=O)(=O)Nc1ccc(Br)cc1C(=O)c1ccccc1	Cdc42 wt GTP 69
O=C1OC(c2ccc(F)cc2)=C/C1=C\c1ccc([N+](=O)[O-])o1	Rab7 wt modul 124.0[activator]
CC(C)c1ccc(C(=O)NN2C(=O)C3CCCCC3C2=O)cc1 (centres undefined)	none
Nc1[nH]n2c(=O)cc(-c3ccccc3)nc2c1N=Nc1ccccc1	none
COc1ccc(N(C(=O)c2cccnc2)S(=O)(=O)c2cccs2)cc1	none
COc1ccc(NC(=O)CSc2ccc3nnc(-c4cccnc4)n3n2)c(OC)c1	Rac1 wt modul 79
CCn1c2ccccc2c2nc3ccccc3nc21	none
Cc1cccc(OCC(=O)N/N=C/c2ccc3c(c2)OCO3)c1	Rac1 act GTP bind 78, Cdc42 wt GTP 77
Cc1ccc(CS(=O)(=O)c2ccccc2-c2nnc(-c3ccc(Cl)cc3)o2)cc1	Rab7 wt modul 77
Cc1ccc(C(=O)COC(=O)c2ccc3c(c2)C(=O)N(c2cccc4ncccc24)C3=O)cc1	Rac1 act GTP bind 75.0, Cdc42 wt GTP 77.0, Rab2A wt mod 71.0, Rac1 wt modul 71.0, HRas wt GTP 76.0
Cc1ccc(C)c(OCCn2cc(C(=O)O)c3ccccc32)c1	Rac1 act GTP bind 136.0[activator], Cdc42 wt GTP 140.0[activator], Rab2A wt mod 138.0[activator], Rac1 wt modul 170.0[activator], Rab7 wt modul 136.0[activator], HRas wt GTP 129.0[activator]
CC1CCCCC1NC(=O)COC(=O)CNC(=O)c1cccc(F)c1 (centres undefined)	none
CCOC(=O)/C=C1\SCC(=O)N1CCOc1cccc(Br)c1	Rab2A wt mod 79, Rab7 wt modul 73, HRas wt GTP 62
CCOC(=O)C(C(=O)OCC)c1cc(Br)c2noc3c2c1C(=O)c1ccccc1-3	none
COc1cc(/C=N/NC(=O)CCN2CCN(Cc3ccccc3)CC2)cc(OC)c1OC	none
Cc1ccc(NCC(=O)NNC2=NCCC2)c(C)c1	none
Cc1nn(CCc2nn[nH]n2)c2nc(-c3ccc(C4CCCCC4)cc3)cc(C(F)(F)F)c12	Rac1 act GTP bind 78.0, Cdc42 wt GTP 77.0, Rac1 wt modul 79.0
CCOC(=O)c1sc(NC(=O)CSc2nnc(Cc3ccccc3)o2)c(C#N)c1C	Rac1 act GTP bind 76.0, Rab2A wt mod 78.0
Cc1ccc2sc(N(CCCN(C)C)C(=O)CN3C(=O)c4ccccc4C3=O)nc2c1C	none
Cc1ccc(O)c(N=Cc2cc(Cc3ccccc3)cc([N+](=O)[O-])c2O)c1	Rac1 act GTP bind 68.0, Cdc42 wt GTP 76.0, Rab2A wt mod 74.0, Rac1 wt modul 77.0, Rab7 wt modul 79.0
COc1cccc(/C=N/NC(=O)C(C)Sc2ccccc2)c1 (centres undefined)	none
O=C(O)CN(c1ccccc1)S(=O)(=O)c1cc(C(F)(F)F)cc(C(F)(F)F)c1	none
CC1CCN(CCCNC(=O)c2ccc(Cn3c(=S)[nH]c4ccc(Br)cc4c3=O)cc2)CC1	none
Cc1ccc(OCC(=O)N2CCN(C(=O)c3ccncc3)CC2)cc1	none
CCCC(=O)Nc1nc(C)c(-c2csc(Nc3cc(OC)ccc3OC)n2)s1	none
CCCCOc1ccc(/C(N)=N/O)cc1	none
O=C(NCCC1=CCCCC1)Nc1ccc2nsnc2c1	none
Cc1cc(NS(=O)(=O)c2ccc(Nc3nc(-c4sc(N)nc4C)cs3)cc2)no1	Rab2A wt mod 75.0, HRas wt GTP 78.0
COC(=O)c1cc(Cl)c(NC(=O)c2cc3ccccc3o2)cc1OC	none
CCOC(=O)c1nc(Nc2ccc(C(C)=O)cc2)c2ccccc2n1	Rac1 wt modul 78
NC(=O)c1cc2nc(-c3ccco3)cc(C(F)(F)F)n2n1	Cdc42 wt GTP 64, Rab2A wt mod 63, Rac1 wt modul 68, HRas wt GTP 65
O=C(CN1C(=O)C2C3c4ccccc4C(c4ccccc43)C2C1=O)Nc1cccc(C(=O)O)c1 (centres undefined)	Rac1 act GTP bind 155[activator], Cdc42 wt GTP 125[activator], Rab2A wt mod 127[activator], Rac1 wt modul 130[activator], Rab7 wt modul 145[activator], HRas wt GTP 124[activator]

Bioassay records (PubChem)
